Results reported in PubChem BioAssay (Tox21).
Records with an inconclusive call do not appear. The source made the active and inactive calls. Unless noted, calls come from the whole dose curve; as a rule, active = well fitted curve in the direction sought with a large enough effect in the repeat runs; inconclusive = weak or mixed curves; inactive = no such curve, though single readings can be large; an effect the other way counts as inactive or inconclusive.

What was measured:
[1] = qHTS assay to identify small molecule agonists of the NFkB signaling pathway (AID 1159509; active = well fitted curve in the direction sought with a large enough effect in the signal ratio in the repeat runs, not every such curve was filed as active; the % refers to the signal ratio); conditions: NFkB-bla ME-180 cells, beta-lactamase FRET ratio, 5 h; series mostly up to 61 µM
How it was run: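 Beta-lactamase reporter assay run in quantitative high-throughput format on an NF-kB-responsive ME-180 line, with 5 hr compound treatment and a FRET-based blue/green fluorescence readout.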

[2] = qHTS assay to identify small molecule agonists of the NFkB signaling pathway - cell viability counter screen (AID 1159515; calls by dose curve; note: nearly all actives have a fitted effect of over 55% in size); conditions: NFkB-bla ME-180 viability, CellTiter-Glo luminescence, 5 h; series mostly up to 61 µM
How it was run: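 Read by CellTiter-Glo luminescence (30 min, room temperature) in the wells also used for the beta-lactamase FRET read. ME-180 NFkB-bla cells at 2,000 per well were plated overnight, then exposed to compound for 5 hr at 37 C.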

[3] = qHTS assay to identify small molecule agonists of the endoplasmic reticulum stress response signaling pathway (AID 1159516; active = well fitted activation curve with a large enough effect in the signal ratio in the repeat runs, not every such curve was filed as active; the % refers to the signal ratio); conditions: ESRE-bla HeLa, ER stress beta-lactamase reporter, 5 h; series mostly up to 61 µM
How it was run: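 Ratiometric FRET readout (405 nm excitation; 460 and 530 nm emission) of a beta-lactamase gene driven by the ER stress response element, after 2 hr substrate loading. HeLa ESRE-bla cells were seeded overnight and treated with compounds for only 5 hr at 37 C.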

[4] = qHTS assay to identify small molecule agonists of the endoplasmic reticulum stress response signaling pathway - cell viability counter screen (AID 1159517; calls by dose curve; note: nearly all actives have a fitted effect of over 50% in size); conditions: ESRE-bla HeLa viability, CellTiter-Glo luminescence, 5 h; series mostly up to 61 µM
How it was run: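 Steps: seed 1,500 ESRE-bla HeLa cells per well; incubate overnight at 37 C, 5% CO2; add compounds in DMSO for 5 hr; run FRET substrate 2 hr RT; add CellTiter-Glo, wait 30 min, read luminescence.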

[5] = qHTS assay to identify small molecule antagonists of the retinoid-related orphan receptor gamma (ROR-gamma) signaling pathway - cell viability counter screen (AID 1159520); conditions: Tet-on RORgamma CHO cells viability, ATP luminescence, 16 h; series mostly up to 92.4 µM; note: nearly all actives have a fitted effect of over 50% in size
How it was run: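 Tet-on ROR gamma CHO cells were given compounds for 2 hr, then doxycycline hyclate at 1 uM final, and incubated 16 hr at 37 C. Viability was measured as ATP content by CellTiter-Glo luminescence.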

[6] = target: Nuclear receptor ROR-gamma (Homo sapiens) (UniProt P51449); assay: qHTS assay to identify small molecule antagonists of the retinoid-related orphan receptor gamma (ROR-gamma) signaling pathway (AID 1159521;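 note: CHO cells with doxycycline inducible ROR-gamma driving an RORE luciferase reporter; top concentration of the series differs between compounds; nearly all actives have a fitted effect of over 50% in size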); conditions: Tet-on RORgamma CHO cells, RORE-luciferase, 16 h; series mostly up to 92.4 µM
How it was run: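 RORγ antagonism is scored from reduced reporter luminescence in Tet-on CHO cells. Induction used 1 uM final doxycycline hyclate for 16 h at 37 C, following a 2 h compound exposure.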

[7] = qHTS assay to identify small molecule agonists of the AP-1 signaling pathway - cell viability counter screen (AID 1159525; calls by dose curve; note: nearly all actives have a fitted effect of over 55% in size); conditions: ME-180 AP-1-bla cells viability, ATP luminescence, 5 h; series mostly up to 76.8 µM
How it was run: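 Same-well cytotoxicity counter screen of the Tox21 10K library in ME-180 cells. The readout is ATP-dependent luminescence after 5 h compound treatment. Data are normalised to DMSO and tetra n-octyl ammonium bromide controls.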

[8] = qHTS assay to identify small molecule agonists of the AP-1 signaling pathway (AID 1159526; calls by dose curve); conditions: ME-180 (cervical carcinoma) AP-1-bla reporter, beta-lactamase FRET ratio, 5 h; series mostly up to 76.8 µM
[9] = qHTS assay to identify small molecule agonists of the RXR signaling pathway - cell viability counter screen (AID 1159529); conditions: RXR-alpha-bla HEK293T viability, CellTiter-Glo, 16 h; series mostly up to 76.8 µM; note: nearly all actives have a fitted effect of over 50% in size
How it was run: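 Cell viability is measured by CellTiter-Glo luminescence, 30 min at room temperature, in wells already read for beta-lactamase. Engineered HEK 293T cells (RXR-alpha-UAS-bla) are dosed 16 hr at 37 C. Tetraoctyl ammonium bromide serves as positive control.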

[10] = qHTS assay to identify small molecule antagonists of the retinoid acid receptor (RAR) signaling pathway - cell viability counter screen (AID 1159551); conditions: C3RL4 cells viability, ATP luminescence (CellTiter-Glo), 6 h; series mostly up to 92.4 µM; note: nearly all actives have a fitted effect of over 35% in size
How it was run: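 Cytotoxicity counter screen: ATP content quantified by CellTiter-Glo luminescence in C3RL4 cells treated 6 hr at 37 C with compound and retinol (1 uM final). Cells plated at 1,000/well and cultured overnight before dosing.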

[11] = qHTS assay to identify small molecule antagonists of the vitamin D receptor (VDR) signaling pathway - cell viability counter screen (AID 743225); conditions: VDR-bla HEK293T viability, CellTiter-Glo luminescence, 16 h; series mostly up to 61 µM; note: nearly all actives have a fitted effect of over 50% in size
How it was run: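 Cells (VDR-UAS-bla HEK 293T) are plated, rested 4 h at 37C, dosed with compound and 3 nM final 1-alpha,25-dihydroxy vitamin D3, and incubated 16 h. Viability is taken from CellTiter-Glo luminescence in the reporter wells.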

[12] = target: Retinoic acid receptor RXR-alpha (Homo sapiens) (UniProt P19793); assay: qHTS assay to identify small molecule agonists of the RXR signaling pathway (AID 1159527; calls by dose curve; note: nearly all actives have a fitted effect of over 35% in size); conditions: HEK293T RXRa-UAS-bla, beta-lactamase ratio, 16 h; series mostly up to 76.8 µM
How it was run: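 qHTS of the Tox21 10K library in GeneBLAzer RXR-alpha HEK 293T cells carrying a beta-lactamase reporter […]; 16 hr treatment, 9-cis retinoic acid as agonist control, FRET read-out.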

[13] = qHTS assay to identify small molecule agonists of the vitamin D receptor (VDR) signaling pathway - cell viability counter screen (AID 743224); conditions: VDR-bla HEK293T viability, CellTiter-Glo luminescence, 16 h; series mostly up to 62.6 µM; note: nearly all actives have a fitted effect of over 50% in size
How it was run: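 Counter screen run in the same wells as the VDR-bla reporter assay: CellTiter-Glo luminescence, 30 min at room temperature, after 16 h compound treatment at 37C of cells pre-plated for 4 h.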

[14] = qHTS assay to identify small molecule antagonists of the retinoic acid receptor (RAR) signaling pathway (AID 1159552; note: nearly all actives have a fitted effect of over 50% in size); conditions: C3RL4 RARE luciferase reporter, retinol-stimulated, 6 h; series mostly up to 92.4 µM
How it was run: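 Quantitative HTS in C3RL4 RARE-luciferase reporter cells. Compounds were added with 1 uM (final) retinol; luminescence was read after 6 hr.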

Measured: Potency

Sequence of Retinoic acid receptor RXR-alpha (Homo sapiens) (P19793 whole entry, looked up): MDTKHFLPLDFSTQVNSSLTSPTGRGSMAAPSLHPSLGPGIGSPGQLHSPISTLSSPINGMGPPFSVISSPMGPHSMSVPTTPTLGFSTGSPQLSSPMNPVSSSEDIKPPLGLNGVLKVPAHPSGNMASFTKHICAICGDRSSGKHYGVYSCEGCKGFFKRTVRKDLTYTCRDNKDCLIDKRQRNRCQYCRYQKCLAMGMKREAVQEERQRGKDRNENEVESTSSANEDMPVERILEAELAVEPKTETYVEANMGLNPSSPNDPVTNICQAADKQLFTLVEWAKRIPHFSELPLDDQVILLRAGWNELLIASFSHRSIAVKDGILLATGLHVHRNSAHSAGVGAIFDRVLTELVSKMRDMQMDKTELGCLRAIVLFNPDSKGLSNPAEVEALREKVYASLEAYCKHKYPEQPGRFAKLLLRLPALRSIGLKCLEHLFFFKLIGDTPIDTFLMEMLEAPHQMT

CCOC(=O)N(C)C(=O)CSP(=S)(OCC)OCC
not listed: [11] | [12] | [13] | [14]
inactive: all other assays above

Nc1cc2c3c(c1)C(c1ccccc1)=N[C@@H](NC(=O)c1cccnc1)C(=O)N3CC2
not listed: [11] | [12] | [13] | [14]
inactive: all other assays above

OC(Cn1cncn1)(c1ccc(F)cc1)c1ccccc1F (centres undefined)
not listed: [13] | [14]
inactive: all other assays above

O=C(O)c1ccc2[nH]cc(CCCCN3CC=C(c4ccccc4)CC3)c2c1
not listed: [13] | [14]
inactive: all other assays above

COCC(=O)N(c1c(C)cccc1C)N1CCOC1=O
not listed: [14]
inactive: all other assays above

OCCSCSCCO
not listed: [9] | [13] | [14]
inactive: all other assays above

NC(=O)c1cc([N+](=O)[O-])cc([N+](=O)[O-])c1
not listed: [14]
inactive: all other assays above

ClC(Cl)(Cl)C(Cl)(Cl)Cl
not listed: [13] | [14]
inactive: all other assays above

CCS(=O)(=O)C(C)(C)S(=O)(=O)CC
not listed: [14]
inactive: all other assays above

CC(C)COP(=O)(OCC(C)C)OCC(C)C
not listed: [14]
inactive: all other assays above

CC1CCC(=O)O1 (centres undefined)
not listed: [13] | [14]
inactive: all other assays above

Cc1nnc2n1-c1sc(CCC(=O)N3CCOCC3)cc1C(c1ccccc1Cl)=NC2
not listed: [9]
inactive: all other assays above

CNC(=O)O/N=C(\C)SC
not listed: [14]
inactive: all other assays above

CCC1(c2ccccc2)C(=O)NC(=O)NC1=O
not listed: [14]
inactive: all other assays above

CN(C)CCc1ccc(O)cc1
not listed: [11] | [14]
inactive: all other assays above

CCCCP(CCCC)CCCC
not listed: [9] | [13] | [14]
inactive: all other assays above

COc1ncc(F)c2nc(S(=O)(=O)Nc3c(F)cccc3F)nn12
not listed: [14]
inactive: all other assays above

ClCC(Cl)Cl
not listed: [13] | [14]
inactive: all other assays above

COP(N)(=S)Oc1ccccc1C(=O)OC(C)C (centres undefined)
not listed: [14]
inactive: all other assays above

CCc1cc2c(s1)-n1c(C)nnc1CN=C2c1ccccc1Cl
not listed: [14]
inactive: all other assays above
